The source made the active and inactive calls.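 Rule for the calls: active = cells show a rise in impedance after compound treatment, with no numeric cutoff stated; inactive = no rise in impedance seen.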
These molecules were tested against Relaxin receptor 1 (Homo sapiens) (UniProt Q9HBX9) (assay: qHTS Assay for Agonists of the Relaxin Receptor RXFP1: Cell Impedance). Details: HEK293-RXFP1 cell impedance, xCELLigence, 500 nM time course; at 0.5 µM; hits give high values.
From the text: The relaxin hormone is involved in the variety of biological functions in normal tissues and diseases. The role of relaxin is well-established in female reproduction and parturition, mammary gland and endometrial development, maintenance of myometrial quiescence during pregnancy. Relaxin signaling through its G protein-coupled receptor (GPCR) RXFP1 results in ECM remodeling through regulation of collagen deposition, cell invasiveness, proliferation and overall tissue homeostasis. […] Recombinant human relaxin (rhRlx) is currently being tested in clinical trials as a protective agent in congestive heart failure, in treating severe preeclampsia, and as an anti-fibrotic agent in systemic sclerosis.
Upon relaxin binding RXFP1 activation leads to the activation of adenylate cyclase (AC) via Gs. cAMP will activate PKA, which phosphorylates many signaling proteins. Thus, detection of cAMP increase is an easy and reliable indication of relaxin receptor activation. To screen for agonists of the relaxin receptor, a HEK293T cell line stably transfected with RXFP1 was used. RXFP1 activation was assayed by changes in cAMP levels as detected with a time-resolved fluorescence energy transfer (TR-FRET) cAMP detection kit.
After the primary screen and rounds of SAR, a probe and analog were identified. It was previously shown that relaxin increases cell impedance in RXFP1 transfected cells. A cell line stably transfected with RXFP1 receptor HEK293-RXFP1 was used for cell impedance assay to confirm relaxin-like properties of the compounds.
NIH Chemical Genomics Center [NCGC]
NIH Molecular Libraries Probe Production Centers Network [MLPCN]
Assay Submitter (PI): Alexander Agoulnik
To equilibrate the plates, 100 microL of test media (DMEM, 1% FBS, 1x Pen/Strep) was added to each well of E Plate 16 (Roche Diagnostics, Indianapolis, IN) and the plate was incubated at room temperature for 30 minutes at which point baseline impedance was measures. Then 20,000 HEK293-RXFP1 cell or HEK293 cells (parental control cell line) were added per well in a volume of 100 microL test media and allowed to sediment at room temperature for 30 minutes. The plate was placed into xCELLigence RTCA DP Instrument in the CO2 incubator overnight to allow the cells to attach. Relaxin (10 ng/mL), vehicle, or compounds 500 nM were added to the wells and the cellular impedance was measured every 10-30 seconds for 1 hour.

Sequence of Relaxin receptor 1 (Homo sapiens) (Q9HBX9 whole entry, looked up): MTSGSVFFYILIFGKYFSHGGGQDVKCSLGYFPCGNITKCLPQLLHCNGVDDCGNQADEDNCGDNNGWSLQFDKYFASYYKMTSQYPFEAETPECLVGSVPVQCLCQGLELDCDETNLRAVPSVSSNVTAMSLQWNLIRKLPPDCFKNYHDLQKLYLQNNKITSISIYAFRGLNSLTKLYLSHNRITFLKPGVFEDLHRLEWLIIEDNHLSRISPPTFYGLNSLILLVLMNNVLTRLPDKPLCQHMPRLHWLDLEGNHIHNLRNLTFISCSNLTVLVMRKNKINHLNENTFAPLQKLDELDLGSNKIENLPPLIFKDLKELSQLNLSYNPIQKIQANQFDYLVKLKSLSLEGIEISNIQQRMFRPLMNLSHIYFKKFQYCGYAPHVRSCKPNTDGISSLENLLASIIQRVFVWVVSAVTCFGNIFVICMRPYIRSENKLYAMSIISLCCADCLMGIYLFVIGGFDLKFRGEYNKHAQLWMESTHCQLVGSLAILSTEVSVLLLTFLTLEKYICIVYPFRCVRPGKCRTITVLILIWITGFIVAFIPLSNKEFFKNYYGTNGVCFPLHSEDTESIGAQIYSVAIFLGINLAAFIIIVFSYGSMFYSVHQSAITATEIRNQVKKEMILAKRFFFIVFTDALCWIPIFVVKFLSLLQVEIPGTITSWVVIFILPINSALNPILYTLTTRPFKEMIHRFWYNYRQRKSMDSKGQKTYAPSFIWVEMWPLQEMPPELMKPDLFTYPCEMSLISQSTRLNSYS

Impedance increase (% of relaxin), active:
CC(C)Oc1ccccc1C(=O)Nc1ccccc1C(=O)Nc1cccc(S(=O)(=O)C(F)(F)F)c1 46.7%, CCCCOc1ccccc1C(=O)Nc1ccccc1C(=O)Nc1cccc(S(=O)(=O)C(F)(F)F)c1 39.5%, CCOc1ccccc1C(=O)Nc1ccccc1C(=O)Nc1cccc(C(F)(F)F)c1 67%, CCOc1ccccc1C(=O)Nc1ccccc1C(=O)Nc1cccc(S(=O)(=O)C(F)(F)F)c1 31.2%

From PubChem BioAssay AID602291 (National Center for Advancing Translational Sciences (NCATS), 2012)
